Sampled rows, rich in hits. Any-hit rate of the full collection: about 1.2%.
KCNH2 3.1 inh = inhibitors of human KCNH2 3.1 potassium channel isoform. AID 720553. U2OS KCNH2 3.1, thallium flux FluxOr; hits give low values. 0.95% of 340,000 active. activity change, % (tested at about 1.8 µM);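 active = maximum activity change below -70%; inconclusive = maximum activity change from -70% to -50%; inactive = maximum activity change above -50%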;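 also: thallium influx rate constant from kinetic fluorescence after stimulation buffer; % is scaled to controls: 0 for no effect and ±100 for the full control effect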
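U2OS cells transduced with KCNH2 3.1 mutant virus (1.77 x 10^8 /mL, 4 h), plated overnight at 37 C, loaded 45 min with FluxOr dye plus Red40 quencher. Thallium flux rate constant from kinetic reads after stimulation buffer, normalised to controls.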
TRPV1 agonist = agonists of human vanilloid receptor 1 (TRPV1); Q8NER1; TRPV1-expressing cells, Fluo-8 calcium influx, agonist mode; activation, % at 8.33 µM; 0.19% of 320,000 active; in the data active = activation above about 80%; inconclusive = between about 30% and that limit; also: 0% is about no effect
Target sequence (Q8NER1 whole entry, looked up): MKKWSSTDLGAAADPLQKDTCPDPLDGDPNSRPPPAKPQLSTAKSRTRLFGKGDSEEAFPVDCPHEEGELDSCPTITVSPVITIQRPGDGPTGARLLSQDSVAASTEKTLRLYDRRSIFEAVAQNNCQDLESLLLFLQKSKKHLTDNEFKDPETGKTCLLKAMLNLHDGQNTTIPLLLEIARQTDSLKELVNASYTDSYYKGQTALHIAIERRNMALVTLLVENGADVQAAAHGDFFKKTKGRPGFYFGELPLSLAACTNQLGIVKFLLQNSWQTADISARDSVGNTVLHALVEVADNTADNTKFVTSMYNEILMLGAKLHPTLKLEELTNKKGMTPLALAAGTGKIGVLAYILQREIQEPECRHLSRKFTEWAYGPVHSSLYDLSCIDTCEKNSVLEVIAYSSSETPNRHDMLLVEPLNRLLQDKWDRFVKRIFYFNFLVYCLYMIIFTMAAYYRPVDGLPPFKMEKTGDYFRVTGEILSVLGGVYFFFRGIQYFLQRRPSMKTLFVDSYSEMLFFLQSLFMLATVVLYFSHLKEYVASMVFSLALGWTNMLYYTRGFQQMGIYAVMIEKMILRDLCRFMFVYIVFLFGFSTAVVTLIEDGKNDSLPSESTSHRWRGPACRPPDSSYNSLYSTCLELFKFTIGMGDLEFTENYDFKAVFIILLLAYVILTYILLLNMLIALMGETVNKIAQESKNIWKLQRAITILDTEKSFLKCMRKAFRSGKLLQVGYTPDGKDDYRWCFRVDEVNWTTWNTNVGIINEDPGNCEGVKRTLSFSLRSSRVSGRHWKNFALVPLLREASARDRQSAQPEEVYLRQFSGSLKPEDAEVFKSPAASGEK
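TRPV1-expressing cells were cultured overnight at 35.5C and loaded with Fluo-8 calcium dye for 40 to 90 min at room temperature. After a 10 s baseline, compound was added and calcium influx was read kinetically for 3 min (ex 480/em 520 nm).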
TRPV1 potentiator = human TRPV1 potentiation | Q8NER1 | TRPV1-expressing cells, Fluo-8 calcium influx, capsaicin EC20 potentiation | potentiation, % at 8.33 µM | 0.02% of 320,000 active | AID 540277; in the data active = potentiation above about 80%; inconclusive = between about 30% and that limit; also: 0% is about no effect
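Cells expressing TRPV1 were dye-loaded with Fluo-8 and read kinetically: 10 s baseline, 3 min after compound (agonist portion), then 2 min after EC20 capsaicin (allosteric enhancer portion). Calcium-bound dye fluorescence at 480/520 nm.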
hERG WT inh = inhibitors of human wildtype KCNH2 potassium channel; Q12809; U2OS, BacMam KCNH2, thallium flux FluxOr; hits give low values; activity change, % at 1.84 µM; 0.37% of 340,000 active;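 active = maximum activity change below -70%; inconclusive = maximum activity change between -70% and -50%; inactive = maximum activity change above -50%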; also: % is scaled to controls: 0 for no effect and ±100 for the full control effect
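U2OS cells were transduced with wild-type KCNH2 virus (2.03 x 10^8 / mL) for 4 h at room temperature, then cultured overnight at 37 C. Thallium flux was read with FluxOr dye. Rate constants were normalized to DMSO controls.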
Starred values were filed as active, the others as inactive; ? = inconclusive; . = not tested or not shown.

SMILES	KCNH2 3.1 inh	TRPV1 agonist	TRPV1 potentiator	hERG WT inh
O=C(Nc1ccnn1C1CCN(C/C=C/c2ccccc2)CC1)c1ccccc1	-90.8*	-4.8	10.6	-90.9*
CC(=O)NC(=S)Nc1ccc(N2CCOCC2)c(S(=O)(=O)Nc2cc(Cl)ccc2Cl)c1	-81.9*	2.2	3.4	?
COc1ccccc1C(=O)NC(=S)Nc1ccc(NC(=O)c2ccco2)cc1	-72.9*	0.8	11.1	10.7
COc1ccc(S(=O)(=O)N2CCN(C)CC2)cc1Br	-2.8	-1.5	1.3	0.2
CCN(CC)c1ccc2cc(-c3nc(-c4ccc(OC)cc4)cs3)c(=O)oc2c1	-132.5*	?	3.3	-233.4*
CC(OC(=O)CC1CCCCC1)C(=O)Nc1ccc(F)cc1 (stereo not drawn)	-6.8	83.2*	-14.6	2.9
Oc1ccccc1CC=NC1CCCCC1	1.9	.	.	1.1
CCN1C(=NCCc2ccc([N+](=O)[O-])cc2)N[C@@H](c2ccccc2)[C@H](C(=O)OC)[C@H]1C	-93.2*	2.6	7.4	-19.3
O=C(Nc1ccnn1C1CCN(Cc2cccc(OCCO)c2)CC1)c1cccc(F)c1	-7.4	-0.2	-2.1	12.7
CSc1ccc(CN(C)CC(=O)Nc2ccc(C)cc2Br)cc1	-153.5*	27.0	3.7	-147.6*
COc1ccc(CNC(=O)C2(CC3CC(c4ccccc4)=NO3)CCN(C(=O)Cc3ccc(F)cc3)CC2)cc1 (stereo not drawn)	-72.0*	.	.	-26.8
O=c1cc(N2CCCCC2)c(-c2ccccc2)nn1Cc1ccc(Cl)cc1	-94.5*	?	-2.5	-7.6
CCOC(=O)/C(C#N)=C\c1cc(C)n(-c2ccccc2)c1C	-0.7	?	-17.1	-6.7
CCCNC(=O)c1csc2c1CCCCC2	-78.0*	26.8	-12.5	0.2
O=C(Nc1ccc(F)cc1)c1ccc2snnc2c1	-24.0	81.8*	-17.6	-11.6
CC(=O)Nc1ccc(C(=O)COC(=O)C2CC2C)c(F)c1 (stereo not drawn)	-3.1	2.0	-4.5	-0.7
CCN(CC)C1=N/C(=C\c2ccco2)C(=O)N1c1ccccc1	2.4	-2.5	-2.6	-81.7*
COc1ccc(OC)c(NC2c3ncccc3C(=O)N2Cc2ccco2)c1 (stereo not drawn)	-80.0*	-3.5	23.4	6.2
O=C(Cc1ccc(NC(=O)C2CCCN(C(=O)C3CC3)C2)cc1)Nc1cccc(C(=O)N2CCCCC2)c1 (stereo not drawn)	8.6	.	.	9.2
CN(C)CCNCCCNc1c2ccccc2nc2cccc([N+](=O)[O-])c12	-3.4	.	.	4.7
COc1ccc(C(=O)Nc2ccccc2N2CCN(C(=O)C(C)C)CC2)cc1Cl	-2.8	?	-10.7	-4.3
Cc1ccc(C(=O)C(c2ccccc2)N2Cc3ccccc3C2=N)cc1 (stereo not drawn)	-72.9*	?	-1.1	-4.6
CCOc1cc(N2CCOCC2)c(OCC)cc1NC(=O)COC(=O)c1c(C)noc1C	2.3	.	.	-8.2
Cc1ccc(S(=O)(=O)c2nnn3c2nc(NC2CCN(Cc4ccccc4)CC2)c2ccccc23)cc1C	-81.0*	2.8	3.4	-12.6
CSc1nc(N2CCN(Cc3ccc4c(c3)OCO4)CC2)c2ccccc2n1	-73.3*	12.2	-1.1	-1.0
SMILES	KCNH2 3.1 inh	TRPV1 agonist	TRPV1 potentiator	hERG WT inh
COc1ccc([C@@H]2C[C@H]3[C@@H](CN2S(=O)(=O)c2ccccc2)C(=O)C[C@@H](c2cccc4ccccc24)N3S(=O)(=O)c2ccc(C)cc2)cc1	-5.0	.	.	-4.1
CCCCCC1CC(CC(=O)Nc2ccc([N+](=O)[O-])cc2)OC1=O (stereo not drawn)	-4.4	17.8	-1.4	1.4
CC(=O)NCCc1ccc(C(=O)COC(=O)c2cccs2)cc1	0.4	.	.	-6.0
CC(=O)c1ccc(NC(=O)C2(c3ccccc3)CCOCC2)cc1	-108.5*	-3.3	1.7	0.3
COc1ccc(CNCc2ccc(C(F)(F)F)cc2)cc1OC	11.2	-0.5	-0.9	-0.5
COc1ccc(C(=O)N2CCc3[nH]nc(-c4ccccc4)c3C2)cc1	-5.9	0.2	-3.0	-1.3
CCCCc1ccc(NC(=O)C(=O)NCCN2CCN(C(=O)c3ccc([N+](=O)[O-])cc3)CC2)cc1	-100.8*	-6.1	4.5	?
N=c1c2c(n(Cc3ccc(Br)cc3)c3c1CCC3)CCCC2	-78.1*	10.6	-8.2	3.8
CC(Cc1ccccc1)NC(=O)CN1C(=O)c2ccccc2S1(=O)=O (stereo not drawn)	6.9	-0.8	?	4.9
CN(C)Cc1c(C(=O)N/N=C/c2ccc(OCc3c(F)cccc3Cl)cc2)nnn1-c1nonc1N	-85.7*	3.1	10.7	-29.1
CSc1nc2ccccc2n1C(=O)NC1CCCCC1	-3.9	-1.4	15.2	0.1
O=[N+]([O-])c1ccc(OCCN2CCNCC2)cc1	-74.1*	3.8	-20.4	-38.4
CCCCCC1CC(CC(=O)Nc2ccc([N+](=O)[O-])cc2)C(=O)O1 (stereo not drawn)	-71.3*	2.2	-2.9	.
CCOC(=O)c1ccc(NC(=O)c2cc3c(s2)CCC3)cc1	9.9	106.2*	-11.9	5.9
COc1ccc(OCC(=O)NCCC2=CCCCC2)c([N+](=O)[O-])c1	-18.4	27.3	-10.6	.
COc1ccc(CC(=O)OCC(=O)NCc2ccc(C)cc2)cc1OC	-13.5	.	.	-3.9
CCN1C(=NCCCOC(C)C)N[C@@H](c2ccccc2)[C@H](C(=O)OC)[C@H]1C	-13.2	-0.3	-20.1	2.7
COc1ccc(NC(=O)c2ccc(-c3ccccc3)cc2)cc1NS(=O)(=O)c1ccc(F)cc1	-77.4*	0.2	-14.8	-2.1
O=C(O)c1cccc(N/N=C/c2cccc3ccccc23)c1	-72.7*	-4.1	-7.1	1.1
COc1cccc(/C=N/NC(=O)c2nc(-c3ccccc3)cc(-c3ccccc3)n2)c1	-78.3*	-4.1	0.5	-10.7
COc1ccc(C(=O)NCCC2=CCCCC2)cc1[N+](=O)[O-]	-12.5	88.1*	-25.6	3.0
Cc1cccc(NC(=S)NC(=O)Cc2ccccc2)c1C	-16.5	?	8.5	5.6
CCOc1ccc2[nH]c(=O)c(CN(CCO)C(=O)CC)cc2c1	-6.9	-2.1	-7.7	1.6
Nc1nc2ccccc2n1/N=C/c1ccc(-c2ccccc2)o1	-87.0*	25.7	-1.6	1.3
CCc1ccc(Nc2ccc3nonc3c2[N+](=O)[O-])cc1	-158.8*	.	.	-134.2*
CN(C)CCC(O)(c1ccccc1)c1ccccc1Cl (stereo not drawn)	-5.5	.	.	87.3
CCOP(=O)(OCC)C(Nc1ccccc1)c1ccco1 (stereo not drawn)	-118.1*	3.2	-7.5	-4.4
CC(=O)Nc1cccc(-c2cnc(N)c(C(=O)c3cccnc3)n2)c1	2.4	.	.	1.9

High-throughput results (PubChem)
